Test results reported in article PMC7862700, “An all-to-all approach to the identification of sequence-specific readers for epigenetic DNA modifications on cytosine”.

Key:
Test in all cases: DAPPL (digital affinity profiling via proximity ligation, sequencing); 10 mM Tris-HCl pH 7.5, 50 mM NaCl, 1 mM DTT, 4% glycerol, room temperature, 30 min; GST-TFs on glutathione beads, 16-mer random dsDNA library, 0.1% formaldehyde crosslink after washing; high values mean tight binding
[1] = biological target: T1, FEV (Homo sapiens, UniProt Q99581 1-238); details: protein: recombinant; tags: N-terminal GST; dsDNA, one strand shown
T1 sequence: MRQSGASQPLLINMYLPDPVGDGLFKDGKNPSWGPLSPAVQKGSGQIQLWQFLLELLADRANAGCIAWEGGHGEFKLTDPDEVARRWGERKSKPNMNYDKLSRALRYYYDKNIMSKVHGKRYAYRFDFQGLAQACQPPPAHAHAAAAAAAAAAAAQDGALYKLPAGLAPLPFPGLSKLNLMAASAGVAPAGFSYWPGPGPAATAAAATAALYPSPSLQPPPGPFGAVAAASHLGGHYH
Outline: (§1)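 Human transcription factors were made in yeast as GST fusions, captured on glutathione beads and barcoded with DNA. With a tag-only sample included, the pool was incubated with 200 nmole of a random double-stranded 16-mer DNA library in Tris/NaCl/DTT/glycerol buffer at room temperature for 30 min, then crosslinked with 0.1% formaldehyde after washing, ligated by proximity, amplified and sequenced. For binding signal, each hexamer's read frequency for a factor is divided by its frequency for the tag-only sample.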

[2] = biological target: ETV5 (Homo sapiens, UniProt P41161 1-510); details: protein: recombinant; tags: N-terminal GST; dsDNA, one strand shown
Chain of ETV5 (P41161 whole entry): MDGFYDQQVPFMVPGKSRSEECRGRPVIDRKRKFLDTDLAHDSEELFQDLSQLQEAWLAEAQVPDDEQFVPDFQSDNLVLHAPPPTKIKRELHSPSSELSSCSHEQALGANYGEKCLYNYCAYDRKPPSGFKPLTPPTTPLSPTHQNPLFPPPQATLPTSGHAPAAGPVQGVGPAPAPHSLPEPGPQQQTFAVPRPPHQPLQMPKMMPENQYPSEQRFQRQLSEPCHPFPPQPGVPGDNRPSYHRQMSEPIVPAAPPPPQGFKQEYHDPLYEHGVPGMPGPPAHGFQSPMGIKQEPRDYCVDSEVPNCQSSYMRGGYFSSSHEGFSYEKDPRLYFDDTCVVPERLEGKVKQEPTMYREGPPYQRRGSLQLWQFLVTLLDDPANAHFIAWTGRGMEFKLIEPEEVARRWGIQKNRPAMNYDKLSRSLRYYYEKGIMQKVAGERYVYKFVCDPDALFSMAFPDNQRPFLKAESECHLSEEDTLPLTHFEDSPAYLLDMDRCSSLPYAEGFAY
Outline: as §1

[3] = biological target: HSF1 (Homo sapiens, UniProt Q00613 1-529); details: protein: recombinant; tags: N-terminal GST; chain copies: 3; dsDNA, one strand shown
Chain of HSF1 (Q00613 whole entry): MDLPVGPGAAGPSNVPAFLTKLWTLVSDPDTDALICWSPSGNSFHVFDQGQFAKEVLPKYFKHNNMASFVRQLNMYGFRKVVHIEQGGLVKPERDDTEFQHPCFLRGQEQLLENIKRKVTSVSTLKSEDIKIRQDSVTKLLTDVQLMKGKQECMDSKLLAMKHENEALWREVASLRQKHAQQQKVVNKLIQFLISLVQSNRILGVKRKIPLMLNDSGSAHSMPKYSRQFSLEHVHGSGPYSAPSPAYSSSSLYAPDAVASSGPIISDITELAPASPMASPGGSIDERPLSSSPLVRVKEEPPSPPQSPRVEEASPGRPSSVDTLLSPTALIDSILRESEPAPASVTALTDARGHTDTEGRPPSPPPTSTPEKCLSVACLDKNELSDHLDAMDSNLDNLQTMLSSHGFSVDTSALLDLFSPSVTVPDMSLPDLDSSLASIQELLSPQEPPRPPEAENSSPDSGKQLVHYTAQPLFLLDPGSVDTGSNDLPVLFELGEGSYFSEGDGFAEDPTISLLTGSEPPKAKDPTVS
Outline: as §1

[4] = biological target: T2, SPIC (Homo sapiens, UniProt Q8N5J4 1-248); details: protein: recombinant; tags: N-terminal GST; dsDNA, one strand shown
T2 sequence: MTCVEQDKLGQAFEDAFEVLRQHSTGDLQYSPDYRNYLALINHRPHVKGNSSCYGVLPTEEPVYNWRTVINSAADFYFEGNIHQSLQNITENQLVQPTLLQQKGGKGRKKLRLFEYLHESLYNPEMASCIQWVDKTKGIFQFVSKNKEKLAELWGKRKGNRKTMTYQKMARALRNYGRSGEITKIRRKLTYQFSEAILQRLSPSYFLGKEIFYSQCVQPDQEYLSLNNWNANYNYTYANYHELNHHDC
Outline: as §1

[5] = biological target: ELF4 (Homo sapiens, UniProt Q99607 1-663); details: protein: recombinant; tags: N-terminal GST; dsDNA, one strand shown
Chain of ELF4 (Q99607 whole entry): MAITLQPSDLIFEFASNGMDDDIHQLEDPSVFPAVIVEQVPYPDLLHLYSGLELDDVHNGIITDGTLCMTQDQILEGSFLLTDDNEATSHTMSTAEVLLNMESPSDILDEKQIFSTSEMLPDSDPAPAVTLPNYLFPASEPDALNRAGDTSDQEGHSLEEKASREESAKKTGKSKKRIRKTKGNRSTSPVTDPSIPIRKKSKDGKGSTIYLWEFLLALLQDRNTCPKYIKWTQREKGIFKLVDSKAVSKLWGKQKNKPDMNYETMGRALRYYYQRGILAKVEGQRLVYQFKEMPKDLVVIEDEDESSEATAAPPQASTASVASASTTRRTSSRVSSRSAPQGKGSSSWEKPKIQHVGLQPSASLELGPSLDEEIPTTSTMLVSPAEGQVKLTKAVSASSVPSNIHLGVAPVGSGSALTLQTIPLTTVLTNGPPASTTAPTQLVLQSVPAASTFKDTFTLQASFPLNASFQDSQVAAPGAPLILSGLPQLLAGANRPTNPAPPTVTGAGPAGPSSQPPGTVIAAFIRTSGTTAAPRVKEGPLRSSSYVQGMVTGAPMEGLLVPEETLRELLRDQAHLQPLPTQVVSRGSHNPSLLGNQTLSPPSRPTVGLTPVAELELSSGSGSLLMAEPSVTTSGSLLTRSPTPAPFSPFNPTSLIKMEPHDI
Outline: as §1

[6] = biological target: T3, ELK4 (Homo sapiens, UniProt P28324-2 1-405); details: protein: recombinant; tags: N-terminal GST; dsDNA, one strand shown
T3 sequence: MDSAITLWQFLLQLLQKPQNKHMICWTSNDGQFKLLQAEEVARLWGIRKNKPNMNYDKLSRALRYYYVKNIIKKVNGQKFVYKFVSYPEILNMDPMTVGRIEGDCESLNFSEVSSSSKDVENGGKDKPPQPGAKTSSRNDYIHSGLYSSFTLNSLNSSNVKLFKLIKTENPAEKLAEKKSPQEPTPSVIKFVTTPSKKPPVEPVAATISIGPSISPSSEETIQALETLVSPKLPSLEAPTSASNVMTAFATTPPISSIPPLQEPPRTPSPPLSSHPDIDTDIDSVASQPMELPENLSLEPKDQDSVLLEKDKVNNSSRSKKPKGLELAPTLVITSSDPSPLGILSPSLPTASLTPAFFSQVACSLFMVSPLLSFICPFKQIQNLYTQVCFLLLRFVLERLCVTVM
Outline: as §1

[7] = biological target: T4, ETV2 (Homo sapiens, UniProt O00321 1-342); details: protein: recombinant; tags: N-terminal GST; dsDNA, one strand shown
T4 sequence: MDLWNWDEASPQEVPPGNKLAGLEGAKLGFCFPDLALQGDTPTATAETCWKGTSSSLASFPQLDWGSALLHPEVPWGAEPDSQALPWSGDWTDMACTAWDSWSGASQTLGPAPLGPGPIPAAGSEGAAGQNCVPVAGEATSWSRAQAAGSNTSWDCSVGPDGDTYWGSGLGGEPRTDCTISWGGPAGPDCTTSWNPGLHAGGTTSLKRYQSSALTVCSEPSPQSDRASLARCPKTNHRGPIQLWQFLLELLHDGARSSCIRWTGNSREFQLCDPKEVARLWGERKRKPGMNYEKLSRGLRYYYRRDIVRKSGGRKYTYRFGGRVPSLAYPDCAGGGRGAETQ
Outline: as §1

[8] = biological target: T5, ELF3 (Homo sapiens, UniProt P78545 1-371); details: protein: recombinant; tags: N-terminal GST; dsDNA, one strand shown
T5 sequence: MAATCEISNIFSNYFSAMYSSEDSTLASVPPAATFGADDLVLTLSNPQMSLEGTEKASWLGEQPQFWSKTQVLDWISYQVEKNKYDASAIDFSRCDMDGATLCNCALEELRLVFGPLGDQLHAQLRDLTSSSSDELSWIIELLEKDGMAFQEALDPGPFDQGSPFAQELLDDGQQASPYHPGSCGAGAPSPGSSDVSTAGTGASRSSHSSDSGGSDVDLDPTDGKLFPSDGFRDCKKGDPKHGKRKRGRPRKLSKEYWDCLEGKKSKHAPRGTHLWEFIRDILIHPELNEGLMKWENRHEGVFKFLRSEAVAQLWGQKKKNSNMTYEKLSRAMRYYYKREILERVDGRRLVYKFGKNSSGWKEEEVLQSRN
Outline: as §1

[9] = biological target: CRX (Homo sapiens, UniProt O43186 1-299); details: protein: recombinant; tags: N-terminal GST; dsDNA, one strand shown
Chain of CRX (O43186 whole entry): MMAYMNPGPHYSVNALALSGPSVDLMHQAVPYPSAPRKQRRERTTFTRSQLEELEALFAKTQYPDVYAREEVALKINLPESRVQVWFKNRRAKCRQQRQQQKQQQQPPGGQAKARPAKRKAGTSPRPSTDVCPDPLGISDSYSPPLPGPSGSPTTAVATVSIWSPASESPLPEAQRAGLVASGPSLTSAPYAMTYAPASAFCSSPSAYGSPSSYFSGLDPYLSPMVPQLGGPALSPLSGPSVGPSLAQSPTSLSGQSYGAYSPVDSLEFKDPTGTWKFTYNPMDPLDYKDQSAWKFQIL
Outline: as §1

[10] = biological target: ETV1 (Homo sapiens, UniProt P50549 1-477); details: protein: recombinant; tags: N-terminal GST; dsDNA, one strand shown
Chain of ETV1 (P50549 whole entry): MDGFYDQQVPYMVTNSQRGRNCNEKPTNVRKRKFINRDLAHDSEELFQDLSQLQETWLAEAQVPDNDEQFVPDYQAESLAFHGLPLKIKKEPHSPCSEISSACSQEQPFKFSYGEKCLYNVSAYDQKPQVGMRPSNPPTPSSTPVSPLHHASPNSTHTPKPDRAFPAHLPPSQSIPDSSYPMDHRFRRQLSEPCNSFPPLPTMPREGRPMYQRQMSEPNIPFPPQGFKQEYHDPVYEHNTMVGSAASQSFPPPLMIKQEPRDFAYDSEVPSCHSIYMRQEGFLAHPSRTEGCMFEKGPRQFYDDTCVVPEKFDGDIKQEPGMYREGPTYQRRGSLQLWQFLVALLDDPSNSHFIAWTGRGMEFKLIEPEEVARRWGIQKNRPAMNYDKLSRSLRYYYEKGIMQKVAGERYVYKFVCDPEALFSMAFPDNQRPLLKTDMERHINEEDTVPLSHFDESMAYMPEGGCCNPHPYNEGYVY
Outline: as §1

[11] = biological target: T6, ERF (Homo sapiens, UniProt P50548 1-548); details: protein: recombinant; tags: N-terminal GST; dsDNA, one strand shown
T6 sequence: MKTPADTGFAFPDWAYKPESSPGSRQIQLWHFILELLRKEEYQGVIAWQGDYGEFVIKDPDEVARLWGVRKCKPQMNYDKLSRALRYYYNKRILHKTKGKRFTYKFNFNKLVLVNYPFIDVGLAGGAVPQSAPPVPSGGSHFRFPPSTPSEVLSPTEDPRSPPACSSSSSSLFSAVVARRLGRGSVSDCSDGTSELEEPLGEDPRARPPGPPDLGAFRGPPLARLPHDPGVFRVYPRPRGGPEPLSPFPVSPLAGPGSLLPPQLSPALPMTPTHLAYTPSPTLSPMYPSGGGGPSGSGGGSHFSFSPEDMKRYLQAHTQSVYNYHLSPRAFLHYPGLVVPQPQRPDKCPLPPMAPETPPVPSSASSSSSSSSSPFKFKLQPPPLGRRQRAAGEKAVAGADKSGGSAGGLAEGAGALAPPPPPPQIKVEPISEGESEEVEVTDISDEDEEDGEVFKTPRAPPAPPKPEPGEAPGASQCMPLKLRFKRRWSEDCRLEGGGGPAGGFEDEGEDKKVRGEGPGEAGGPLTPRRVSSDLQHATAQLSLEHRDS
Outline: as §1

[12] = biological target: T7, ETV3L (Homo sapiens, UniProt Q6ZN32 1-361); details: protein: recombinant; tags: N-terminal GST; dsDNA, one strand shown
T7 sequence: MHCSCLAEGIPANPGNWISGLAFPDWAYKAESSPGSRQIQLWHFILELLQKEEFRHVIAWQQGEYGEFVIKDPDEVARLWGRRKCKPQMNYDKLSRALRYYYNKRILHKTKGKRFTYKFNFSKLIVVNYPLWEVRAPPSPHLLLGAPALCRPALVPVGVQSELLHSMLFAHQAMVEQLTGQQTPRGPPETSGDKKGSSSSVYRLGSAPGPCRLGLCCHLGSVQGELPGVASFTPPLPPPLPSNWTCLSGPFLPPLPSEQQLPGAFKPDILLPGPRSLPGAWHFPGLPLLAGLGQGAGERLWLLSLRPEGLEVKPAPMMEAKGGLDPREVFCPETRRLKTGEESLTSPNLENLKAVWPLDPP
Outline: as §1

[13] = biological target: T8, ETS2 (Homo sapiens, UniProt P15036 1-469); details: protein: recombinant; tags: N-terminal GST; dsDNA, one strand shown
T8 sequence: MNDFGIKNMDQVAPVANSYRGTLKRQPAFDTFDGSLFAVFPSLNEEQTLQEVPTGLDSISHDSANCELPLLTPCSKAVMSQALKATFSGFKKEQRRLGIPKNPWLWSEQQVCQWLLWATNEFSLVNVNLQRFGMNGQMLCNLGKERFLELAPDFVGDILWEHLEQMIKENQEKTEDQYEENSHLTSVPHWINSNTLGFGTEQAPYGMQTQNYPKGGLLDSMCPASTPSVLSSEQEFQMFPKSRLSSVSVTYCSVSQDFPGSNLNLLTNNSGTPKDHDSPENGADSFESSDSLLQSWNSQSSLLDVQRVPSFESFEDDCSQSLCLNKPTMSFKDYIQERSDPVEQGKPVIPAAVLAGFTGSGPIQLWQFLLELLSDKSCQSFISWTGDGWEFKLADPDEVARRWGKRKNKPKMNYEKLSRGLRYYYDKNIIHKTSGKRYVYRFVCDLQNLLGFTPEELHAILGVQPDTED
Outline: as §1

[14] = biological target: T9, SPDEF (Homo sapiens, UniProt O95238 1-335); details: protein: recombinant; tags: N-terminal GST; dsDNA, one strand shown
T9 sequence: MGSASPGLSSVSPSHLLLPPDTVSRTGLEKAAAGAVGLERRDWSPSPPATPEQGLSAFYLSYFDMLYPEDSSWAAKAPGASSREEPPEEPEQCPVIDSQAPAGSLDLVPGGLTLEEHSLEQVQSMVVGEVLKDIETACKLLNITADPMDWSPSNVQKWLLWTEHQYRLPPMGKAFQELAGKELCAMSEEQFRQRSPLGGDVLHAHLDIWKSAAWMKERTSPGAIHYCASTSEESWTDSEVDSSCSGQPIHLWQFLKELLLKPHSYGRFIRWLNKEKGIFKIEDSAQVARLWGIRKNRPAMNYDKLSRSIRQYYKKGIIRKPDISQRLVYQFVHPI
Outline: as §1

[15] = biological target: T10, ETV7 (Homo sapiens, UniProt Q9Y603 1-341); details: protein: recombinant; tags: N-terminal GST; dsDNA, one strand shown
T10 sequence: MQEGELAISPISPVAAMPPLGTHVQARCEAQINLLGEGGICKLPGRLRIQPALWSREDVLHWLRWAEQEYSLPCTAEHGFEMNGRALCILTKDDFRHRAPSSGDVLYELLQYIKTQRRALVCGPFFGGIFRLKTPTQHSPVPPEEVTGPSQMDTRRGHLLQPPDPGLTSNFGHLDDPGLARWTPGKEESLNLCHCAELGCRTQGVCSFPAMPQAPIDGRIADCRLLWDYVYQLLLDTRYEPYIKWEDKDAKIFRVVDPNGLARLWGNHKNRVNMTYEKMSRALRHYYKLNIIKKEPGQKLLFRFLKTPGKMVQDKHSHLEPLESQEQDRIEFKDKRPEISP
Outline: as §1

[16] = biological target: T11, ELF5 (Homo sapiens, UniProt Q9UKW6-2 1-255); details: protein: recombinant; tags: N-terminal GST; dsDNA, one strand shown
T11 sequence: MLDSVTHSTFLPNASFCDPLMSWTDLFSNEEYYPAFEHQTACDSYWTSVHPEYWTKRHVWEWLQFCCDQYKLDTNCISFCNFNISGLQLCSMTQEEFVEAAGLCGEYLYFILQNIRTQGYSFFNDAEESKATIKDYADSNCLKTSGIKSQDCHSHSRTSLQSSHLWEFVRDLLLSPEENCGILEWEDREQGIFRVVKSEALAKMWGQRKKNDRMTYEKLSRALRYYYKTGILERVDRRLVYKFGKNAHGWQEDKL
Outline: as §1

[17] = biological target: T12, ETV3 (Homo sapiens, UniProt P41162-2 1-143); details: protein: recombinant; tags: N-terminal GST; dsDNA, one strand shown
T12 sequence: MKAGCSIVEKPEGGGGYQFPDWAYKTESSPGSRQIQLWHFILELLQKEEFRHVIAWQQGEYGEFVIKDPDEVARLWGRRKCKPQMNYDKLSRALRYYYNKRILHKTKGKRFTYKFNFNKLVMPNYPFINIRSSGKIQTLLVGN
Outline: as §1

[18] = biological target: ETV6 (Homo sapiens, UniProt P41212 1-452); details: protein: recombinant; tags: N-terminal GST; dsDNA, one strand shown
Chain of ETV6 (P41212 whole entry): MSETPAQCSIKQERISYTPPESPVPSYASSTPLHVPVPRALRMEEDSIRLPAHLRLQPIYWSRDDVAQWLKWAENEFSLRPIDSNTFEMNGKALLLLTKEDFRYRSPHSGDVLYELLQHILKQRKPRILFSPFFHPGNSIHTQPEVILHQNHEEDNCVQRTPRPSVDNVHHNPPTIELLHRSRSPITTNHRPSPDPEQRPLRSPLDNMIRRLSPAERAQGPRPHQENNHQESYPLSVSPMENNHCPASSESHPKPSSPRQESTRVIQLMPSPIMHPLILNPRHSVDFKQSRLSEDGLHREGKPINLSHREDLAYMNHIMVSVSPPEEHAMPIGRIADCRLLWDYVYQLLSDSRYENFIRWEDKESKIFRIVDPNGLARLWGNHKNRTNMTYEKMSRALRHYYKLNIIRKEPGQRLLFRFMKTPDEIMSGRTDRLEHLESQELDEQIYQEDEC
Outline: as §1

**Q.** For TTACAC, which binding signal [1] is on record?
**A.** 1.24 fold enrichment (6-mer frequency, TF over GST control)

**Q.** What about the binding signal [2] of the same sequence?
**A.** 1.23 fold enrichment (6-mer frequency, TF over GST control)

**Q.** And the binding signal [3]?
**A.** 1.35 fold enrichment (6-mer frequency, TF over GST control)

**Q.** And the binding signal [4]?
**A.** 1.17 fold enrichment (6-mer frequency, TF over GST control)

**Q.** What about the binding signal [5] of the same sequence?
**A.** 1.21 fold enrichment (6-mer frequency, TF over GST control)

**Q.** And the binding signal [6]?
**A.** 1.25 fold enrichment (6-mer frequency, TF over GST control)

**Q.** And the binding signal [7]?
**A.** 1.16 fold enrichment (6-mer frequency, TF over GST control)

**Q.** What about the binding signal [8] of the same sequence?
**A.** 1.2 fold enrichment (6-mer frequency, TF over GST control)

**Q.** What about the binding signal [9] of the same sequence?
**A.** 1.73 fold enrichment (6-mer frequency, TF over GST control)

**Q.** And the binding signal [10]?
**A.** 1.27 fold enrichment (6-mer frequency, TF over GST control)

**Q.** What about the binding signal [11] of the same sequence?
**A.** 1.2 fold enrichment (6-mer frequency, TF over GST control)

**Q.** And the binding signal [12]?
**A.** 1.15 fold enrichment (6-mer frequency, TF over GST control)

**Q.** And the binding signal [13]?
**A.** 1.22 fold enrichment (6-mer frequency, TF over GST control)

**Q.** What about the binding signal [14] of the same sequence?
**A.** 1.23 fold enrichment (6-mer frequency, TF over GST control)

**Q.** And the binding signal [15]?
**A.** 1.19 fold enrichment (6-mer frequency, TF over GST control)

**Q.** What about the binding signal [16] of the same sequence?
**A.** 1.19 fold enrichment (6-mer frequency, TF over GST control)

**Q.** What about the binding signal [17] of the same sequence?
**A.** 1.15 fold enrichment (6-mer frequency, TF over GST control)

**Q.** What about the binding signal [18] of the same sequence?
**A.** 1.2 fold enrichment (6-mer frequency, TF over GST control)
